Compound activity from PubChem.
Shown are actives, neighbours in structure and some others; about 9% of the full set was active somewhere.
JMJD2A Tudor inh: qHTS Assay for Inhibitors of JMJD2A-Tudor Domain; actives 4.4% (n = 390,000); AlphaScreen JMJD2A-Tudor / H3K4me3 peptide binding; Potency, µM (top dose mostly 114 µM), inactives show top-dose activity change, negative = inhibition, usual class: inhibitors; note: % is set by controls: 0 for no effect and ±100 for the full control effect; nearly all actives have a fitted effect of over 50% in size
HP1b binding inh: HTS for Inhibitors of HP1-beta Chromodomain Interactions with Methylated Histone Tails; AID 540317, 2011; actives 0.56% (n = 390,000); AlphaScreen HP1-beta / biotin-H3K9me3 peptide binding; Potency, µM (titrated, usually from 114 µM), for inactives: at the top dose activity change, negative = inhibition, hits mostly inhibitors; note: nearly all actives have a fitted effect of over 70% in size
Target sequence (P83916 whole entry, looked up): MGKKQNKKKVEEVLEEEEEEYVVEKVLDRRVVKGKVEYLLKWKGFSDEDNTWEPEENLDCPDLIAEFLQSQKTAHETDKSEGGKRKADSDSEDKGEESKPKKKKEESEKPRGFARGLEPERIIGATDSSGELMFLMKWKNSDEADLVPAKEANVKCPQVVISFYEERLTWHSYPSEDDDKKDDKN
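HP1-beta protein (50 nM final) preincubated 30 min at room temperature with biotinylated H3(1-18)K9me3 peptide (50 nM) in PBS pH 7.4, 0.01% Tween-20, then compound added for 30 min. AlphaScreen streptavidin donor/nickel chelate acceptor beads (10 ug/mL final), 30 min dark, luminescence read.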
PLK1 PBD inh: qHTS for Inhibitors of PLK1-PDB (polo-like kinase 1 - polo-box domain): Primary Screen. Serine/threonine-protein kinase PLK1 (Homo sapiens), P53350. Plk1 PBD binding of FITC phosphopeptide, fluorescence polarization. Potency, µM, without a hit: max response, negative = inhibition, actives largely listed as inhibitors. actives 2.8% (n = 360,000). AID 720504, 2013; note: series mostly up to about 57 µM; % is set by controls: 0 for no effect and ±100 for the full control effect; nearly all actives have a fitted effect of over 65% in size
BAZ2B block: qHTS Assay for Inhibitors of BAZ2B; Bromodomain adjacent to zinc finger domain protein 2B (Homo sapiens), Q9UIF8; AlphaScreen BAZ2B-H3K14Ac peptide displacement; Potency, µM (titrated, usually from 114 µM), without a hit: at the highest dose activity change, negative = inhibition, most hits filed as inhibitors; actives 4.4% (n = 360,000); AID 504333, 2011; note: % is set by controls: 0 for no effect and ±100 for the full control effect; nearly all actives have a fitted effect of over 60% in size
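BAZ2B 50 nM plus b-H3(5-23)K14Ac 50 nM, PBS pH 7.4/0.01% Tween-20, 30 min RT; compound added (max 110 uM), 30 min RT; streptavidin donor/Ni-chelate acceptor beads 10 ug/mL final, 20 min dark; AlphaScreen read.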
12-LOX inh: Primary qHTS assay for inhibitors of human arachidonate 12S-lipoxygenase (ALOX12): Round 2; Polyunsaturated fatty acid lipoxygenase ALOX12 (Homo sapiens), P18054; purified 12hLO, xylenol orange hydroperoxide absorbance; Potency, µM (top dose mostly 108 µM), without a hit: at the top dose activity change, negative = inhibition, hits mostly inhibitors; actives 1.1% (n = 580,000); note: % is set by controls: 0 for no effect and ±100 for the full control effect
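Purified human 12hLO at 150 nM in 25 mM Hepes, 0.01% Triton X-100, pH 7.0, preincubated 15 min at room temperature with compound. Reaction started with 40 uM arachidonic acid, 30 min at room temperature. Hydroperoxide measured by Fe-xylenol orange, 573/405 nm absorbance ratio.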
G9a block: qHTS Assay for Inhibitors of Histone Lysine Methyltransferase G9a. G9a H3K9 monomethylation, AlphaScreen, 2 h. Histone-lysine N-methyltransferase EHMT2 (Homo sapiens), Q96KQ7. actives 8.8% (n = 350,000). Potency, µM (top dose mostly 102 µM), for inactives: at the top dose activity, negative = inhibition, actives largely listed as inhibitors; note: % is set by controls: 0 for no effect and ±100 for the full control effect; nearly all actives have a fitted effect of over 75% in size
Target sequence (Q96KQ7 913-1193 limits assumed): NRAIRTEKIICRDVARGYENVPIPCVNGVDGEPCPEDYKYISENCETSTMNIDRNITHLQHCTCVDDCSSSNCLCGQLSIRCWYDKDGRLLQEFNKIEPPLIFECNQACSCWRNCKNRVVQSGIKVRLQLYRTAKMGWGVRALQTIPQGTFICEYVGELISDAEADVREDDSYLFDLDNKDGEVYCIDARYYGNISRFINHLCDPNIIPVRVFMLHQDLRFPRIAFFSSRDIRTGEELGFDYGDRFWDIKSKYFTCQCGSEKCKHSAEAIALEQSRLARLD
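AlphaScreen detection with an anti-monomethyl H3K9 antibody quantified product after a 2 h room-temperature reaction containing 500 nM biotinylated H3K9 peptide, 20 µM SAM and 20 nM enzyme, which had been preincubated 15 min with compound.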
Numbers without * were called inactive; ? = inconclusive; / = no result shown; [ ] = dose if it differs, or a comment. Calls come from the whole dose curve; as a rule, active = well fitted curve in the direction sought with a large enough effect; inconclusive = small, poorly fitted or top-dose-only effect, or another doubt; inactive = no such curve, though single readings can be large; an effect the other way counts as inactive or inconclusive. Potency is the fitted concentration of half-maximal effect.

SMILES	JMJD2A Tudor inh	HP1b binding inh	PLK1 PBD inh	BAZ2B block	12-LOX inh	G9a block
NCC(O)c1ccc(O)c(O)c1 (stereo not given)	?	?	0.7%	/	1.1%	?
CC(=O)c1cc(-c2ccccc2)n(CCC(=O)NC2CCCC2)c1C	-17.8%	6.2%	-4.3%	50.1µM*	-0.3%	3.5%
O=C(COC(=O)c1nc(Cl)ccc1Cl)Nc1ccc2[nH]c(=O)[nH]c2c1	-17.1%	20.5%	-12.6%	5.6%	-21.7%	?
COc1cc(/C=C/C(C)=NNc2ccccc2)ccc1O	50.1µM*	?	-22.7%	/	?	/
Cc1ccc(NC(=O)C2C(c3ccccc3)C2(Cl)Cl)c(C)c1 (stereo not given)	?	-5.9%	21.2µM*	7.9%	5.0%	28.8%[59 µM]
CC1CN(C(=O)C(C)Sc2nc3ccccc3s2)CC(C)O1 (stereo not given)	-14.5%[11.4 µM]	-13.0%	?	15.0%	0.0%	-6.8%[59 µM]
CCc1ccc(-c2cc(C(=O)N/N=C/c3ccccn3)[nH]n2)cc1	-27.6%	-2.0%	-2.0%	-14.8%	5.9%	99.3%[59 µM]
O=C(CSc1ccsc1[N+](=O)[O-])Nc1cccc(F)c1	44.7µM*	?	?	35.5µM*	?	50.1µM*
CCCn1cc(CN2CCC(Oc3ccc(C(=O)N4CCCC4)cc3)CC2)c(C)n1	-22.1%	24.4%	-8.2%	0.2%	7.5%	8.3%
Cc1ccc(C)c(N2CCN(S(=O)(=O)c3c(C(=O)N4CCC(C)CC4)c(C)n(C)c3C)CC2)c1	?	-9.9%	/	50.1µM*	?	9.5%[12.7 µM]
COc1ccc(O)c(CN2CCN(CCCc3ccccc3)C(CCO)C2)c1 (stereo not given)	-16.1%	31.3%	-0.4%	?	0.0%	-17.3%
OC(CN1CCN(Cc2ccccc2)CC1)c1ccc(Br)cc1 (stereo not given)	-15.2%[57.1 µM]	37.9%	-21.1%	/	?	/
COc1ccc(N(C(=O)COc2c(C)cccc2C)S(=O)(=O)c2ccc(Cl)cc2)cc1	-20.6%	32.0%	/	2.1%	-16.7%	5.6%[59 µM]
COc1ccccc1/C=C/C=N/n1c(-c2ccc(Cl)cc2)n[nH]c1=S	89.1µM*	?	11.9µM*	?	?	/
COc1cc(N2Cc3ccccc3C2)ccc1C=O	-23.3%	9.8%	?	-2.5%	-23.9%	31.6µM*
O=C(COC(=O)/C=C/c1ccccc1Cl)NC(=O)NC1CCCC1	-0.7%	18.9%	-7.4%	6.0%	9.2%	6.3%
CC(C)(C)NC(=O)NC(=O)CN1CCN(c2ccc(O)cc2)CC1	22.4µM*	?	-10.9%	-27.0%	-24.5%	3.16µM*
Cc1cc(=O)nc2c3ccccc3n(C(C)C(=O)NCCC(C)C)n12 (stereo not given)	-2.9%[11.4 µM]	1.2%	26.7µM*	0.2%	0.0%	-2.3%
COc1ccc(Br)cc1/C=C/C(=O)NCC(=O)O	-17.7%	40.0%	-5.6%	-2.5%	-10.4%	0.4%
CCc1ccc(NC(=O)CSc2nc3c(c(=O)n(C)c(=O)n3C)n2C)cc1	-21.8%	42.6%	-8.3%	3.3%	372.5%	-8.9%
O=C(CN1CCN(C(=O)c2cccc(S(=O)(=O)N3CCCC3)c2)CC1)Nc1cccc(F)c1	-11.7%	28.7%	-2.9%	14.0%	-29.7%	56.2µM*
COc1ccc(C)cc1N1C(=N)/C(=C2/Nc3ccccc3S2)C(c2ccccc2)C1=O (stereo not given)	?	?	?	?	-17.9%	10µM*
Nc1nc(-c2ccccc2)[nH]c(=O)c1N=O	-21.7%	8.2%	-5.7%	79.4µM*	?	?
CCOc1ccccc1NC1c2ccccc2C(=O)N1Cc1ccco1 (stereo not given)	?	-7.8%	-5.4%	?	-9.5%	44.7µM*
O=C1NC(=NC2CCCC2)C2(CCCN([S+](=O)([O-])c3cccs3)C2)N1c1cc(F)cc(F)c1 (stereo not given)	/	/	/	/	1.6%[6.33 µM]	/
SMILES	JMJD2A Tudor inh	HP1b binding inh	PLK1 PBD inh	BAZ2B block	12-LOX inh	G9a block
CC(=O)N1CCc2cc(Br)cc(S(=O)(=O)N3CCC(C(=O)O)CC3)c21	-13.1%	-0.1%	-22.6%	-29.7%	-18.9%	50.1µM*
O=S(=O)(c1ccccc1)c1nnn2c1nc(NCc1ccc(Cl)cc1)c1sccc12	-1.5%	38.0%	/	-7.4%	-24.6%	1.7%[59 µM]
Nn1cnnc1N/N=C\c1ccc(-c2ccccc2[N+](=O)[O-])o1	?	-14.3%	-17.9%	?	?	35.5µM*
CCC1CCCCN1C(=O)c1ccc2nc(Cc3ccc(OC)cc3)oc2c1 (stereo not given)	-6.2%	25.3%	3.6%	-21.7%	2.6%	9.3%
Cc1cccc(NC(=O)CNC(=O)c2ccc3nc[nH]c3c2)c1C	-27.0%	-6.4%	-10.6%	50.1µM*	2.3%	?
CC(=O)N1C(=O)c2cccc3cccc(c23)C(=O)N1C(C)=O	5.3%	33.2%	-13.3%	-5.7%	/	10.3%[12.7 µM]
O=C(Nc1ccc(-c2nc3ccccc3[nH]2)cc1)c1ccc2c(c1)OCO2	-25.6%	-20.5%	-4.0%	?	12.9%	70.8µM*
Cc1ccc(NC(=O)CCn2cccc2)cc1C	?	-15.6%	-6.0%	?	-15.6%	50.1µM*
C[C@H]1CN(c2ccccc2)C(=O)[C@@H]1CC(=O)Nc1ccccc1	/	/	-2.9%	/	-8.4%	/
CCOP(=O)(OCC)/C(C#N)=C/c1c[nH]c2ccccc12	-22.5%	12.6%	2.3%	-15.2%	7.5%	8.9%
CC(=O)OC1CC(OC(C)=O)[C@]2(C)C(CC(OC(C)=O)[C@@]3(C)C4=CC(=O)OC(c5ccoc5)[C@]4(C)CCC32)C1(C)C (stereo not given in full)	/	/	/	/	/	-29.3%[2.33 µM]
CCn1cc(CN2CCc3c([nH]c4ccccc34)C2c2cccc(OC)c2)c(C)n1 (stereo not given)	?	-20.6%	-2.2%	79.4µM*	-15.0%	/
Oc1cccc(Nc2ncnc3ccccc23)c1	-4.3%	33.4%	-3.1%	2.4%	11.1%	-5.0%[12.7 µM]
CN(C)c1ccc(CN(CC2CCCO2)C(=O)c2cc3ccccc3o2)cc1 (stereo not given)	44.7µM*	?	-9.4%	10µM*	-2.5%	6.31µM*
O=C(O)CCCC(=O)N1CCN(c2ncccn2)CC1	-8.7%	6.4%	6.7%	2.1%	0.0%	/
Cc1nc(Cc2nnc(SCC(=O)N3CCN(c4ccccc4)CC3)o2)cs1	-14.5%	14.7%	-11.1%	-2.3%	?	44.7µM*
O=C(Nc1ccc(C2=NCCN2)cc1)c1ccc(C(=O)Nc2ccc(C3=NCCN3)cc2)c([N+](=O)[O-])c1	?	?	7.6%	?	?	39.8µM*
CC(C)(C)c1ccc(C(=O)NC(=S)NNC(=O)COc2ccccc2)cc1	?	-18.3%	?	?	31.6µM*	25.1µM*
